Source: PubChem BioAssay (Tox21)
Values without a mark were called inactive. Records with an inconclusive call do not appear. Where a call stands in place of a potency, no number is given. Calls of active or inactive are those of the source. Unless noted, calls come from the whole dose curve.

How the values were obtained:
[1] = Nuclear factor erythroid 2-related factor 2/antioxidant responsive element (Nrf2/ARE) small molecule agonists: qHTS cell viability counter screen in human keratinocytes (AID 1919968; active = well fitted curve in the direction sought with a large enough effect in the repeat runs; an effect the other way counts as inactive or inconclusive; note: nearly all actives have a fitted effect of over 55% in size)
Summary of the method: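 Seed 1,500 KeratinoSens cells per well, then incubate 5 h at 37 C/5% CO2. Add compounds in DMSO and incubate 23 h. Add CellTiter-Fluor, wait 1 h and read fluorescence.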

[2] = Nuclear factor erythroid 2-related factor 2/antioxidant responsive element (Nrf2/ARE) small molecule agonists: luciferase reporter gene qHTS assay in human keratinocytes (AID 1919969); note: nearly all actives have a fitted effect of over 35% in size
[3] = target: KiSS-1 receptor (Homo sapiens) (UniProt Q969F8); experiment: Human kisspeptin (KISS1R) small molecule agonists, calcium flux assay in KISS1R-HEK293 cells (AID 1920064; active = well fitted curve in the direction sought with a large enough effect in the repeat runs; an effect the other way counts as inactive or inconclusive)
Sequence of KiSS-1 receptor (Homo sapiens) (Q969F8 whole entry, looked up): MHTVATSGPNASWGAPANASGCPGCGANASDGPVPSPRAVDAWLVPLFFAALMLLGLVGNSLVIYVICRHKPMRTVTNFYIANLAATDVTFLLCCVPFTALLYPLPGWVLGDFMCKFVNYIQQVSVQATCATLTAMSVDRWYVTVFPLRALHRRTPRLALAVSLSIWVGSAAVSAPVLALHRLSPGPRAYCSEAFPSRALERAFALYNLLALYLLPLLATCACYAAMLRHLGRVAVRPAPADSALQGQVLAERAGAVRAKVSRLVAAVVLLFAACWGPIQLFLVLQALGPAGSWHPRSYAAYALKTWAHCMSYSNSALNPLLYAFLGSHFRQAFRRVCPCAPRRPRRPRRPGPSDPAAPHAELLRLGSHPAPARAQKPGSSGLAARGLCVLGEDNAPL
Summary of the method: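 Cells plated and incubated 18 h; dye added, 1 h at 37 C; compounds in DMSO pinned in; signal read at 480/540 nm every second for 3 min. Each compound tested at 15 concentrations in triplicate.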

[4] = p53 small molecule agonists, cell-based qHTS assay with human liver microsomes: qHTS cell viability counter screen (AID 1963579); note: nearly all actives have a fitted effect of over 45% in size
Summary of the method: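 Tox21 library compounds, delivered from DMSO stocks, were tested on p53RE-bla cells together with 0.5 mg/mL human liver microsomes and 0.5 mg/mL NADPH (final) over 16 h at 37 C; CellTiter-Glo luminescence served as the cytotoxicity measure.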

[5] = p53 small molecule agonists, cell-based qHTS assay: qHTS cell viability counter screen (AID 1963581); note: nearly all actives have a fitted effect of over 45% in size
Summary of the method: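 Cells: HCT-116 with p53 response element-driven beta-lactamase. Treatment: 16 h, 37 C, compounds in DMSO. Read: CellTiter-Glo luminescence after 30 min RT.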

[6] = target: Muscarinic acetylcholine receptor M1 (Homo sapiens) (UniProt P11229); experiment: Cholinergic receptor muscarinic 1 (CHRM1) small molecule antagonists, cell-based qHTS assay (AID 1963588); note: nearly all actives have a fitted effect of over 40% in size; note: potency is the fitted concentration of half-maximal effect
Sequence of Muscarinic acetylcholine receptor M1 (Homo sapiens) (P11229 whole entry, looked up): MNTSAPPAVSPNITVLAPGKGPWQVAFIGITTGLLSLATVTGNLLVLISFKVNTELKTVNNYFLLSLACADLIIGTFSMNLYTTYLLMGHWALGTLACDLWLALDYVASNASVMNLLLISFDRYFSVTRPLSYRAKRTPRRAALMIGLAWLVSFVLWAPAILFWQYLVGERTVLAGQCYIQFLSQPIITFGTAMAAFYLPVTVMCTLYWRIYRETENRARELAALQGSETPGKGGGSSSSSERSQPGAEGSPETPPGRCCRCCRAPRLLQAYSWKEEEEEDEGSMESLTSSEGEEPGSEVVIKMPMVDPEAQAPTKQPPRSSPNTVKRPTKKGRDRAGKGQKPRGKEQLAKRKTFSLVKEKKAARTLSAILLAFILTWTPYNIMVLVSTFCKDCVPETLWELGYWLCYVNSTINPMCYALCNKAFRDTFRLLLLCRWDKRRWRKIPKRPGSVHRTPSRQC
Summary of the method: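 CHRM1-CHO calcium-flux assay, antagonist mode. Cells were seeded 18 h, dye-loaded 1 h at 37 C and given compound for 5 min at RT, then acetylcholine was added at 50nM. FDSS fluorescence was read 3 min; 15 concentrations, three runs.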

[7] = target: Muscarinic acetylcholine receptor M1 (Homo sapiens) (UniProt P11229); experiment: Cholinergic receptor muscarinic 1 (CHRM1) small molecule agonists, cell-based qHTS assay (AID 1963589); note: nearly all actives have a fitted effect of over 35% in size
Summary of the method: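 Agonist-mode qHTS in CHO cells stably carrying human muscarinic M1. Intracellular calcium is tracked by fluorescence every second after compound transfer; each compound runs at 15 concentrations in three independent runs.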

[8] = cAMP Responsive Elements (CRE) small molecule agonists, cell-based qHTS assay (AID 1963590)
Summary of the method: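 Agonist mode qHTS in CRE-bla HEK 293T cells: compounds dosed from DMSO for 3 h at 37 C/5% CO2, followed by LiveBLAzer B/G FRET substrate for 2 h at room temperature.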

[9] = cAMP Responsive Elements (CRE) small molecule antagonists, cell-based qHTS assay (AID 1963591; active = well fitted inhibition curve with a large enough effect in the signal ratio in the repeat runs, not every such curve was filed as active; the % refers to the signal ratio)
Summary of the method: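 Antagonist mode: test compounds are co-incubated with the adenylyl cyclase activator NKH477 (0.25 uM final) on CRE-bla HEK293T cells for 3 h at 37 °C, followed by LiveBLAzer substrate loading.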

[10] = target: Beta-2 adrenergic receptor (Homo sapiens) (UniProt P07550); experiment: Adrenergic beta2 receptor (ADRB2) small molecule antagonists, cell-based qHTS assay (AID 1963592); note: nearly all actives have a fitted effect of over 50% in size; note: potency is the fitted concentration of half-maximal effect
Sequence of Beta-2 adrenergic receptor (Homo sapiens) (P07550 whole entry, looked up): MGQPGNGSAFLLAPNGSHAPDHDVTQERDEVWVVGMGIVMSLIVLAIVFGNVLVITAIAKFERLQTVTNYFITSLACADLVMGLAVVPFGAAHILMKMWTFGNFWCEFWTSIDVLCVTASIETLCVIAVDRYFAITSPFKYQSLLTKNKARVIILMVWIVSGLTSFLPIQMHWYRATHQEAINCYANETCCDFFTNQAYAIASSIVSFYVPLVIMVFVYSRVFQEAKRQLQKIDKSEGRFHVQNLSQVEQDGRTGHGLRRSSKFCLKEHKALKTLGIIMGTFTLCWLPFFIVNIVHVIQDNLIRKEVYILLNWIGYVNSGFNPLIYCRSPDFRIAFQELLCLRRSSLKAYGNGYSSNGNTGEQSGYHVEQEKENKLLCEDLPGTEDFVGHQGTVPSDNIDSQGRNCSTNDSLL
Summary of the method: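 Cells (CHO, stable ADRB2 overexpression) incubated 18-20hr at 37C; compounds added from DMSO; agonist mix (1nM isoproterenol, 100uM IBMX, 25uM Ro-20-1724) added; 0.5hr RT; d2-cAMP and anti-cAMP-cryptate added; 1hr RT; 665/615 nm read.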

[11] = target: D(2) dopamine receptor (Homo sapiens) (UniProt P14416); experiment: Dopamine D2 receptor (DRD2) small molecule antagonists, cell-based qHTS assay (AID 1963595; active = well fitted inhibition curve with a large enough effect in the signal ratio in the repeat runs, with a control signal flat; the % refers to the signal ratio)
Sequence of D(2) dopamine receptor (Homo sapiens) (P14416 whole entry, looked up): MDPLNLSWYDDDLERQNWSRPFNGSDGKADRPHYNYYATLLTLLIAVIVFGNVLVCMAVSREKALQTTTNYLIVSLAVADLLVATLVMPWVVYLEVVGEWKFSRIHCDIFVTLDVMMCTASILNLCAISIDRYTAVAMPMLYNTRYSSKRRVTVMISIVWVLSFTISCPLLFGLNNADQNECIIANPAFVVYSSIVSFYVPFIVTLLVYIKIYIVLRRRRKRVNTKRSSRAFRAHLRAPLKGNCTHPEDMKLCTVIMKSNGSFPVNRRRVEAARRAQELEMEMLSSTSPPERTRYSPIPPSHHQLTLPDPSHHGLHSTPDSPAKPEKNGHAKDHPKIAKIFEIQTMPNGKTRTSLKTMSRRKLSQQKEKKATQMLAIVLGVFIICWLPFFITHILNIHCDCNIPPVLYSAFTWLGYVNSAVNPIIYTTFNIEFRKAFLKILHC
Summary of the method: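 Human DRD2 antagonist qHTS measuring cAMP by HTRF. The cells are exposed to compound for 10 min, then to NKH477 (200 nM) and quinpirole (12 nM) for 30 min at RT, with Ro20-1724 (0.1 mM) present throughout.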

[12] = G protein-coupled receptor (GPCR) small molecule agonists, calcium flux assay: HEK293 wild type cell line counter screen (AID 1920065)
Summary of the method: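 Counter-screen of the Tox21 10K library for non-specific calcium release: dye-loaded cells received compounds in DMSO and were monitored by kinetic fluorescence (480/540 nm, 3 min). Fifteen concentrations, run in triplicate.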

[13] = p53 small molecule agonists, cell-based qHTS assay with rat liver microsomes: qHTS cell viability counter screen (AID 1963580); note: nearly all actives have a fitted effect of over 45% in size
Summary of the method: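 p53RE-bla HCT-116 cells (4,000/well) rested 5 h at 37 C, then given Tox21 compounds in DMSO with rat liver microsomes (0.5 mg/mL final) plus NADPH (0.5 mg/mL final) for 16 h at 37 C. Viability read by CellTiter-Glo luminescence after 30 min at room temperature.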

[14] = target: D(2) dopamine receptor (Homo sapiens) (UniProt P14416); experiment: Dopamine D2 receptor (DRD2) small molecule agonists, cell-based qHTS assay (AID 1963594); note: nearly all actives have a fitted effect of over 35% in size
Summary of the method: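 HEK293 cells stably expressing DRD2 were cultured 24 h at 37 C, then given Ro20-1724 (0.1 mM final) and compounds for 10 min at room temperature. NKH477 (200nM) was then added for 30 min. cAMP was read by HTRF.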

[15] = p53 small molecule agonists, cell-based qHTS assay with human liver microsomes (AID 1963577);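 note: p53 response element beta-lactamase reporter cells with liver microsomes plus NADPH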
Summary of the method: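 Metabolically competent format: test substances, human liver microsomes and NADPH (both 0.5 mg/mL final) incubated with p53RE-bla cells 16 h at 37 C. Beta-lactamase reporter signal then quantified by fluorescence.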

[16] = p53 small molecule agonists, cell-based qHTS assay with rat liver microsomes (AID 1963578)
Summary of the method: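 Each plate received p53RE-bla cells, then compound, then rat liver microsomes and NADPH (both 0.5 mg/mL final). Plates were held 16 h at 37 C, and beta-lactamase activity was detected with LiveBLAzer over 2 h.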

[17] = target: 5-hydroxytryptamine receptor 2A (Homo sapiens) (UniProt P28223); experiment: 5-hydroxytryptamine receptor 2A (HTR2A) small molecule antagonists, cell-based qHTS assay (AID 1963586); note: nearly all actives have a fitted effect of over 45% in size; note: potency is the fitted concentration of half-maximal effect
Sequence of 5-hydroxytryptamine receptor 2A (Homo sapiens) (P28223 whole entry, looked up): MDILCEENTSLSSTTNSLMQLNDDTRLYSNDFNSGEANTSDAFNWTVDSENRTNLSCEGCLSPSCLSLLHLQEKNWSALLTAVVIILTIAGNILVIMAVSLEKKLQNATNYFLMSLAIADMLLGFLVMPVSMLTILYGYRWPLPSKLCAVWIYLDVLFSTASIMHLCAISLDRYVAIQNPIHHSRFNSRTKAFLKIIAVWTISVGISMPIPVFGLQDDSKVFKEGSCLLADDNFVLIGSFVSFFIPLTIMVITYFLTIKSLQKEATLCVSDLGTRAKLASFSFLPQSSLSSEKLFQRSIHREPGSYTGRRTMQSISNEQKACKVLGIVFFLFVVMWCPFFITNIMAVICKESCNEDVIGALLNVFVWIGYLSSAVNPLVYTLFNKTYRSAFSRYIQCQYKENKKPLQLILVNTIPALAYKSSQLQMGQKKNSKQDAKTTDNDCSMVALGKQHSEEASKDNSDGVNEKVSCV
Summary of the method: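 Antagonist-mode intracellular calcium assay: DOI (4 nM) added after 5 min compound pre-incubation at room temperature to dye-loaded HTR2A-CHO cells. Fluorescence followed for 3 min, sampled every second.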

[18] = target: 5-hydroxytryptamine receptor 2A (Homo sapiens) (UniProt P28223); experiment: 5-hydroxytryptamine receptor 2A (HTR2A) small molecule agonists, cell-based qHTS assay (AID 1963587); note: nearly all actives have a fitted effect of over 30% in size
Summary of the method: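 HTR2A-CHO cells, plated 18 h at 37 C/5% CO2, dye-loaded 1 h at 37 C; compounds in DMSO added by pin tool (agonist mode). Intracellular calcium flux read as kinetic fluorescence on FDSS over 2 min at 1 s intervals.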

[19] = target: Beta-2 adrenergic receptor (Homo sapiens) (UniProt P07550); experiment: Adrenergic beta2 receptor (ADRB2) small molecule agonists, cell-based qHTS assay (AID 1963593);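 note: CHO cells stably overexpressing human ADRB2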
Summary of the method: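 CHO cells stably over-expressing ADRB2 were plated overnight at 37C, then dosed with compounds plus a stimulation mix containing 100uM IBMX and 25uM Ro-20-1724 for 0.5hr at room temperature. cAMP was measured by HTRF competition, 1hr.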

[20] = p53 small molecule agonists, cell-based qHTS assay (AID 1963582; active = well fitted activation curve with a large enough effect in the signal ratio in the repeat runs, not every such curve was filed as active; the % refers to the signal ratio)
Summary of the method: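 Quantitative HTS in p53RE-bla cells: after a 5 h settling period, compounds delivered in DMSO were left on cells for 16 h at 37 C, and reporter induction was measured as fluorescence following 2 h substrate loading.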

Row | SMILES | Potency [1] | Potency [2] | Potency [3] | Potency [4] | Potency [5] | Potency [6] | Potency [7] | Potency [8] | Potency [9] | Potency [10] | Potency [11] | Potency [12] | Potency [13] | Potency [14] | Potency [15] | Potency [16] | Potency [17] | Potency [18] | Potency [19] | Potency [20]
1 | NC(=O)c1cc[n+](CC2=C(C(=O)[O-])N3C(=O)[C@@H](NC(=O)Cc4cccs4)[C@H]3SC2)cc1 | inactive | inactive | inactive | inactive | inactive | inactive | inactive | inactive | inactive | inactive | inactive |  |  |  |  |  |  |  |  | 
2 | CSCC[C@H](NC(=O)[C@H](Cc1c[nH]c2ccccc12)NC(=O)CCNC(=O)OC(C)(C)C)C(=O)N[C@@H](CC(=O)O)C(=O)N[C@@H](Cc1ccccc1)C(N)=O | inactive | inactive | inactive | inactive | inactive |  |  | inactive | inactive | inactive | inactive | inactive | inactive | inactive |  |  |  |  |  | 
3 | CC1(C)CCC(C)(C)c2cc(C(=O)Nc3ccc(C(=O)O)cc3)ccc21 | inactive | inactive | inactive |  |  |  | inactive |  |  | inactive | inactive |  |  | inactive | inactive | inactive |  |  |  | 
4 | CCCCCC/C=C/C=O | inactive | inactive | inactive | inactive |  | inactive | inactive |  |  | inactive |  | inactive | inactive | inactive |  |  | inactive | inactive | inactive | 
5 | CN(C)CCOc1ccccc1Cc1ccccc1 | inactive | inactive | inactive | inactive | inactive | 1.45 µM (active) | inactive | inactive | inactive | 33.5 µM (active) | inactive |  | inactive | inactive |  |  | 0.326 µM (active) | inactive |  | 
6 | CCCCOCCOC(=O)COc1nc(Cl)c(Cl)cc1Cl | inactive | inactive |  | inactive |  |  |  | inactive | inactive |  |  | inactive | inactive |  | inactive | inactive |  |  |  | inactive
7 | C[C@@H](Oc1ccc(CNC(=O)c2cccnc2Oc2ccc3c(c2)OCO3)c(F)c1)C(=O)O | inactive | inactive | inactive | inactive |  | inactive | inactive | inactive |  | inactive | inactive | inactive | inactive |  |  |  | inactive | inactive |  | 
8 | FC(F)(Cl)C(F)(Cl)Cl | inactive | inactive | inactive | inactive | inactive |  | inactive | inactive | inactive | inactive | inactive | inactive | inactive | inactive |  |  | inactive |  |  | 
9 | OCCN1CCOCC1 | inactive | inactive | inactive | inactive | inactive | inactive | inactive | inactive | inactive | inactive | inactive |  | inactive | inactive |  |  | inactive |  |  | 
10 | Fc1ccccc1[C@@H](F)COC1CCC(Nc2ncnc3[nH]ncc23)CC1 (stereo partly drawn) | inactive | inactive |  |  |  | inactive | inactive |  |  | inactive | inactive | inactive | inactive | inactive | inactive | inactive |  | inactive | inactive | 
11 | Cc1cccc(C)c1NC(=O)C(C)N (stereo not drawn) | inactive | inactive |  | inactive | inactive |  |  | inactive | inactive | inactive | inactive | inactive | inactive | inactive | inactive | inactive |  |  | inactive | 
12 | CCCCCOC(=O)Nc1nc(=O)n([C@@H]2O[C@H](C)[C@@H](O)[C@H]2O)cc1F | inactive | inactive | inactive |  |  | inactive | inactive | inactive | inactive |  |  |  | inactive | inactive |  | inactive | inactive | inactive |  | 
13 | CN(C)CCN(C)CCO | inactive | inactive | inactive | inactive | inactive | inactive | inactive | inactive | inactive | inactive | inactive | inactive | inactive | inactive |  |  | 9.4 µM (active) |  | inactive | 
14 | COc1cc(C(C)=O)ccc1OCCCN1CCC(c2noc3cc(F)ccc23)CC1 | inactive | inactive | inactive |  | inactive | 3.65 µM (active) | inactive | inactive | inactive |  |  | inactive | inactive | inactive |  |  |  | inactive |  | 
